According to PubChem BioAssay:
Activity calls are given as the source filed them.

Assays:
[1] = compounds binding Alexa647 anti-His antibody – biochemical, small-molecule microarray, 635 nm fluorescence, artefact control for SMM control protein annotation, primary screen (AID 1128); conditions: higher = more signal;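 further: score merges feature fluorescence with signal-to-noise for each printed compound spot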
[2] = system: Human papillomavirus type 1a E7 protein (residues 1-88); test: HPV1a E7 small-molecule binders, primary screen, biochemical, small-molecule microarray, residues 1-88, 635 nm (AID 1129); conditions: small-molecule microarray binding, fluorescence 635 nm; higher = more signal
[3] = biological target: Focal adhesion kinase 1 (Homo sapiens) (UniProt Q05397); test: PTK2 protein binding on printed compound slides – biochemical, small-molecule microarray, 635/667 nm fluorescence, BSA, DTT, primary screen (AID 1130); conditions: 635 nm fluorescence, higher = more signal;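 further: composite of spot emission at 667 nm and signal to noise over triplicate slides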
Focal adhesion kinase 1 (Homo sapiens), sequence (Q05397 whole entry, looked up): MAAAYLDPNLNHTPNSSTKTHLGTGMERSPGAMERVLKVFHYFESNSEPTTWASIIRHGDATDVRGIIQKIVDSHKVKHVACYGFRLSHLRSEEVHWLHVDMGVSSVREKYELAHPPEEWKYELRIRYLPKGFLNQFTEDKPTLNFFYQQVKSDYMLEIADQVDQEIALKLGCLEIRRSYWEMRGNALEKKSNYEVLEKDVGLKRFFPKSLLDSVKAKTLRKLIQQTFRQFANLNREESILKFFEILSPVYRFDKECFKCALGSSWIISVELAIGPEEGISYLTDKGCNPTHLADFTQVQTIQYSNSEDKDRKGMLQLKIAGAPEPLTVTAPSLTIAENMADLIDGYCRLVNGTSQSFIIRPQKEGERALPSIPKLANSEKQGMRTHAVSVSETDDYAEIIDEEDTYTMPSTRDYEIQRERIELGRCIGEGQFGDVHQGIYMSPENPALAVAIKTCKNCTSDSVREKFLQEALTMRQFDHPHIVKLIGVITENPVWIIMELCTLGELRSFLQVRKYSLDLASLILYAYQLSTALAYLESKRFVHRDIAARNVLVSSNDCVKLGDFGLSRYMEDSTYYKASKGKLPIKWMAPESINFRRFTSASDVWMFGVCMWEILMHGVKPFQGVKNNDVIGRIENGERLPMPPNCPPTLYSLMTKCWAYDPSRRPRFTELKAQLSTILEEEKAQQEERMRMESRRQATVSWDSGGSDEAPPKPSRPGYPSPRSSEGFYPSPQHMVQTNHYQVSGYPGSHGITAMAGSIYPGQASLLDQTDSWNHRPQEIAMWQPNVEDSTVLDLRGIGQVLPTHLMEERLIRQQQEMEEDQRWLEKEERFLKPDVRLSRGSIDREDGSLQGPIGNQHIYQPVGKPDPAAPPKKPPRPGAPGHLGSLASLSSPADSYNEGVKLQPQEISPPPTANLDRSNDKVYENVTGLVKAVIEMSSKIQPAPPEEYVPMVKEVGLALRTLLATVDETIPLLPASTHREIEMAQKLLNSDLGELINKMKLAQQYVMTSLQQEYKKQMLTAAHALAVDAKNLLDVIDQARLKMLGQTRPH

[4] = system: Fibrinogen (Alexa647-labelled); test: Alexa647-fibrinogen binding to printed small molecules – biochemical, small-molecule microarray, 635/667 nm fluorescence, artefact control for SMM control-protein annotation, profiling panel (AID 1131); conditions: fibrinogen-A647 binding fluorescence, higher = more signal;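 further: z-score merges 667 nm fluorescence with per-spot signal-to-noise over triplicate slides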
[5] = biological target: Follistatin (Homo sapiens) (UniProt P19883); test: FST protein binding to printed compounds – biochemical, small-molecule microarray, 635/667 nm fluorescence, primary screen (AID 1132); conditions: 635 nm fluorescence, higher = more signal
Follistatin (Homo sapiens), sequence (P19883 whole entry, looked up): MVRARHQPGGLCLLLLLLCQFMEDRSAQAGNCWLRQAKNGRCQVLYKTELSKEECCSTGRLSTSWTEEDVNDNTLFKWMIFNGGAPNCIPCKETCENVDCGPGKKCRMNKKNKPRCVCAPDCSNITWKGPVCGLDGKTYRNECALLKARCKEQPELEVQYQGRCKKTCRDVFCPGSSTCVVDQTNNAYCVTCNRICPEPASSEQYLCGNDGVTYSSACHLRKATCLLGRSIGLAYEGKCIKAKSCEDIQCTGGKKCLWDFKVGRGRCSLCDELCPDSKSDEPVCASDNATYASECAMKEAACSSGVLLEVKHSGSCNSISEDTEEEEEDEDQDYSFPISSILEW

[6] = biological target: Fibroblast growth factor 2 (Homo sapiens) (UniProt P09038); test: basic fibroblast growth factor binding to printed compounds – biochemical, small-molecule microarray, 635/667 nm fluorescence, primary screen (AID 1133); conditions: FGF2, fluorescence 635/667, higher = more signal
Fibroblast growth factor 2 (Homo sapiens), sequence (P09038 whole entry, looked up): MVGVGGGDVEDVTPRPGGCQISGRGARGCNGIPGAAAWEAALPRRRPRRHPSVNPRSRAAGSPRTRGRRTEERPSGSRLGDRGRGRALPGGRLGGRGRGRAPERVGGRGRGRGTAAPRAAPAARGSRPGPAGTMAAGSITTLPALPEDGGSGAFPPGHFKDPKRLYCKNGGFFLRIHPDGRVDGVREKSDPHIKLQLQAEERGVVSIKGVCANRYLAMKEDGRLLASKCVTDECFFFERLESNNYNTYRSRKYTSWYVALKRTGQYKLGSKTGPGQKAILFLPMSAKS

[7] = JC-1 mitochondrial potential readout, lung cancer cells – cell-based, A549, JC-1 fluorescence, basal, 24 h, 100 nL, profiling panel (AID 1138); conditions: higher = more signal;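 further: A549 lung adenocarcinoma cells under basal conditions with no added stimulus; test concentration not given here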
Lefty1 = Lefty1 protein binding to printed compounds – biochemical, small-molecule microarray, 635/667 nm fluorescence, primary screen (AID 1139); conditions: fluorescence 635/667, higher = more signal
[8] = system: wheat germ agglutinin (Triticum aestivum), Alexa647-labelled; test: Alexa647-WGA lectin binding to printed small molecules – biochemical, small-molecule microarray, 635/667 nm fluorescence, artefact control for SMM control-protein annotation, profiling panel (AID 1140); conditions: WGA-A647 binding, 635 nm fluorescence, higher = more signal;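 further: score merges 667 nm feature emission with signal to noise over triplicate slides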
[9] = biological target: Luciferin 4-monooxygenase (Photinus pyralis) (UniProt P08659); test: inhibition of purified Photinus pyralis luciferase – biochemical, luminescence, purified enzyme, 2006 set, primary screen (AID 1141); conditions: purified firefly luciferase, SteadyGlo luminescence, 30 min; higher = more signal, called active from +8 up or from −8 down;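 further: cell-free assay with purified firefly luciferase at 100 ng per well in PBS; test concentration not given here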
Luciferin 4-monooxygenase (Photinus pyralis), sequence (P08659 whole entry, looked up): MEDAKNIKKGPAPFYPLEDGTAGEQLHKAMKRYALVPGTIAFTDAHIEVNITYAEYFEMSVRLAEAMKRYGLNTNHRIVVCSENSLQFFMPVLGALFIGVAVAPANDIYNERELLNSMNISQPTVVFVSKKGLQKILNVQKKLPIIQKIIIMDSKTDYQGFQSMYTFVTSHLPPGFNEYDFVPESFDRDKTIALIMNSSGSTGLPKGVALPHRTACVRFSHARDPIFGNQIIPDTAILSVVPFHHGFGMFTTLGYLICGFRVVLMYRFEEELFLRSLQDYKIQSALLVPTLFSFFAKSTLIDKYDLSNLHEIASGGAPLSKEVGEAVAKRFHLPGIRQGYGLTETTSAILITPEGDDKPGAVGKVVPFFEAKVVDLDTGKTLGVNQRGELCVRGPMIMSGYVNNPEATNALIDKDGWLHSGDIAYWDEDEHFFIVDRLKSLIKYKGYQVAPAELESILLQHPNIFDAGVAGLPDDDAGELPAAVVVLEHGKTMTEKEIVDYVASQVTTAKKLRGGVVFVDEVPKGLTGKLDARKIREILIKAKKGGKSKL

Compound | composite z-score [1] | composite z-score [2] | composite z-score [3] | composite z-score [4] | composite z-score [5] | composite z-score [6] | z-score [7] | composite z-score (Lefty1) | composite z-score [8] | z-score [9]
C/C(=N\O)C(=O)NCCCCCNC(=O)OCc1ccccc1 | 0.443 | 0.783 | 0.317 | 0.825 | 0.7 | 0.545 | 2.02 | 0.93 | 0.3 | -1.72 (inactive)
C=CCN1C(=O)[C@@]2(Cc3ccccc3)N=C(c3ccc(OCCCO)cc3)O[C@H]2c2ccccc21 | 1.69 | 1.23 | 0.665 | 0.578 | 1.39 | 1.08 | -0.993 | 0.398 | 0.648 | -5.51 (inactive)
CCOC(=O)C1=C[C@@H](c2ccccc2)N(S(=O)(=O)c2ccc(C)cc2)[C@H]1c1ccc(F)cc1 | 0.986 | 1.14 | 1.23 | 0.995 | 1.06 | 0.47 | 0.994 | 0.207 | 1.08 | 1.54 (inactive)
CCCNC(=O)[C@@H]1c2ccccc2C(=O)N(Cc2cc(F)cc(C(F)(F)F)c2)[C@H]1c1ccc(CO)cc1 | 2.1 | 1.14 | 0.674 | 0.62 | 1.41 | 0.587 | 1.74 | 1.58 | 0.628 | -0.747 (inactive)
O=C(NCc1ccccc1)[C@@]1(Cc2ccccc2)COC(c2ccc(OCCCO)cc2)=N1 | 2.46 | 1.17 | 0.773 | 0.838 | 0.0985 | -0.238 | -1.56 | -0.554 | 0.449 | -0.603 (inactive)
CCOC(=O)C1=CCC(c2cccc3ccccc23)N(S(=O)(=O)c2ccc(C)cc2)C1 (stereo not given) | 0.206 | 1.17 | 1.02 | 0.928 | 0.825 | -0.509 | 2.43 | 0.052 | 0.697 | 1.72 (inactive)
CC(C)=C1C(=O)C(c2ccccc2)=C2CN3C(=O)N(CCc4ccccc4)C(=O)[C@]3(Cc3ccccc3)[C@H]21 | 1.39 | -0.992 | 0.521 | -0.358 | -1.04 | -0.77 | 1.45 | -0.961 | -0.112 | 0.451 (inactive)
CCCC/C=C/[C@H]([C@@H](O)Cc1ccccc1)N(CC#Cc1ccccc1)Cc1ccccc1Br | 0.0428 | -0.462 | -0.219 | -0.986 | -1.59 | -1.37 | 1.03 | -1.84 | -0.788 | -1.12 (inactive)
CC(C)CNC(=O)[C@@]1(C)c2ccccc2C(=O)N(Cc2ccc(OC(F)(F)F)cc2)[C@H]1c1ccc(CO)cc1 | 0.206 | 0.325 | -0.0752 | -0.0439 | -0.27 | 0.192 | 0.209 | -1.43 | -0.0416 | -1.22 (inactive)
O=C1OCCC=C[C@H]2OC34C=CCN(Cc5ccccc5)C(=O)[C@H]3N(CCO)C(=O)[C@@H]4C12 (stereo not given in full) | -0.954 | -1.18 | -0.616 | -1.89 | -1.21 | -0.379 | 0.252 | -0.705 | -2.09 | -0.678 (inactive)
NC(=O)NCC#Cc1ccc2c(c1)[C@]1(C(=O)N2)[C@H](C(=O)N2CCCCCCC2)[C@H]2C(=O)O[C@H](c3ccccc3)[C@H](c3ccccc3)N2[C@@H]1c1ccccc1OCCO | 1.03 | 1.27 | 2.88 | 0.743 | 1.51 | 0.0779 | 0.209 | 1.32 | 1.59 | -0.984 (inactive)
C=C(CCCC)/C(=C/C[C@H](OC(=O)c1ccncc1)c1cccc(OCCO)c1)c1cc(C(=O)OC)ccc1OC | 1.06 | 0.492 | -0.0622 | 0.723 | 0.852 | 1.59 | 0.397 | 1.17 | 0.311 | 0.34 (inactive)
CCOC(=O)C1=CC[C@@H](c2ccccc2)N(S(=O)(=O)c2ccc(C)cc2)[C@H]1C | 1.18 | 1.24 | 0.147 | 1.02 | 0.92 | 0.952 | 3.66 | 0.778 | 0.457 | 0.347 (inactive)
COc1ccc([Si](C)(C)[C@H]2[C@H](CC(=O)N3Cc4ccccc4C[C@H]3CO)O[C@@]3(C(=O)N(Cc4cccc(N5CCOC5=O)c4)c4ccccc43)[C@@H]2C)cc1 | 1.42 | 0.533 | 0.432 | -0.235 | 1.31 | 1.32 | 2 | 1.24 | 0.188 | -0.86 (inactive)
CC(=O)NCCCC[C@@H]1NC(=O)[C@@H]2C[C@H](C(=O)NCCCCCNC(=O)CS)[C@H](c3ccc(O)cc3)N2C1=O | 0.133 | -0.265 | -0.295 | -0.786 | 1.44 | 0.746 | 1.18 | 1.4 | -0.802 | -1.88 (inactive)
C=C[C@H](OC)[C@@H](OC(=O)Nc1ccc(SC)cc1)c1ccc(OC)c(O)c1 | -0.548 | -0.19 | -0.0802 | -0.666 | -0.466 | -0.896 | 0.52 | -0.541 | -1.51 | -2.18 (inactive)
Cc1ccc(N2C(=O)c3ccccc3[C@](C)(C(=O)NCC(C)C)[C@@H]2c2ccc(CO)cc2)nc1 | -1.02 | -1.2 | -1.04 | -1.43 | -0.125 | -0.671 | -0.393 | -0.589 | 0.0574 | 0.525 (inactive)
